# Key:
# Test in all cases: pooled miR-30 sensor sort-seq; sequence = guide strand
# Settings in all cases: shRNA
# ITFG1 = target: ITFG1
# ITFG2 = target: ITFG2
# ITGA2 = target: ITGA2
# Note: reference of the scale not given here.
sequence,measurement,setting,value
TAACTTTAACAAAATAAGCATC,sensor-assay potency score (higher = more potent),ITFG1,-1.35
TAGATCTTCTGGTTGAAAGTGA,sensor-assay potency score (higher = more potent),ITFG2,-0.00804
ATCGTTATCAACGTCTCCGAGG,sensor-assay potency score (higher = more potent),ITFG2,-1.09
TTTATCTTCACAGCCTGGCAGT,sensor-assay potency score (higher = more potent),ITFG1,-0.637
TTGAGGGAGCACACTGTGGTGG,sensor-assay potency score (higher = more potent),ITFG2,-0.228
TTGCTTAGTAGGTCTGAACTTT,sensor-assay potency score (higher = more potent),ITGA2,-0.177
